Screening results from PubChem BioAssay.
Shown are actives, neighbours in structure and some others; about 3.4% of the full set was active somewhere.
Luciferase inh – inhibitors of firefly luciferase | Potency, µM (doses to about 57.1 µM), most hits filed as inhibitors | P08659 | actives 2.2% (n = 72,000) | AID 411 | purified firefly luciferase, luminescence, 8 min; also: nearly all actives have a fitted effect of over 40% in size
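Here, luciferase activity is measured as luminescence following an 8 min room-temperature reaction at 10 uM ATP, pH 7.2. Every library sample is titrated.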
p53ts 32C tox – cytotoxicity in p53ts cells at permissive temperature. H1299-p53A138V at 32C, ATP luminescence viability, 24 h. Potency, µM (highest dose often 46.1 µM), actives largely listed as cytotoxic. actives 0.93% (n = 130,000); also: nearly all actives have a fitted effect of over 55% in size
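H1299-p53 A138V cells (temperature-sensitive p53) exposed 24 h to up to 46 uM compound at 32C, where p53 is wild-type in conformation. Viability read as ATP luminescence and normalised to DMSO and 100 uM tamoxifen. AC50 fitted with the Hill equation.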
p53ts 39C kill – cytotoxicity in p53ts cells at nonpermissive temperature | H1299-p53A138V viability at 39C, ATP luminescence, 24 h | Potency, µM (titrated, usually from 46.1 µM), actives largely listed as cytotoxic | actives 1.5% (n = 130,000); also: nearly all actives have a fitted effect of over 55% in size
Tau fil binding – binders of human tau filaments; P10636; recombinant tau filaments, thioflavin S fluorescence, 15 h; filaments grown with octadecylsulfate alongside compound; Potency, µM (highest dose often 57.1 µM); actives 2% (n = 71,000); AID 596;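 also: actives lower thioflavin S fluorescence by blocking filaments or displacing dye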
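His-tagged recombinant human tau (exons 2, 3, 10; 1 uM final) fibrillized with 30 uM sodium octadecylsulfate, 15 h at 37 C, in pH 7.4 HEPES buffer with 10 uM thioflavine S and 5 mM DTT. Reduced ThS fluorescence (450/510 nm) marks activity.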
Imprint erasure – inducers of genomic imprint erasure in mouse ES cells; Potency, µM (doses to about 60.7 µM), hits mostly activators; mouse ES Peg3-LacZ reporter, beta-gal luminescence, 40 h; actives 0.02% (n = 110,000); AID 1948
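Imprint erasure is scored as LacZ activity from the silenced maternal Peg3 allele in feeder-free female ES cells cultured 40 h with LIF. Luminescence is normalized to in-plate negative controls and fitted to the Hill equation.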
Tau ThS bind – displaces Thioflavin S from human tau filaments. shares compounds with Tau fil binding. recombinant tau filaments, Thioflavin S fluorescence displacement. Potency, µM. actives 40% (n = 60). AID 911; calls by dose curve
aSyn ThS bind – alpha-synuclein fibril binding by ThS displacement; shares compounds with Tau fil binding; recombinant alpha-synuclein fibrils, ThS fluorescence displacement; Potency, µM; actives 40% (n = 60); calls by dose curve
Abeta ThS displ – amyloid beta fibril binding by ThS displacement; shares compounds with Tau fil binding; Potency, µM; Abeta1-42 fibrillization, thioflavin S fluorescence, overnight 37 C; actives 50% (n = 60); calls by dose curve
Target sequence (P05067 whole entry, looked up): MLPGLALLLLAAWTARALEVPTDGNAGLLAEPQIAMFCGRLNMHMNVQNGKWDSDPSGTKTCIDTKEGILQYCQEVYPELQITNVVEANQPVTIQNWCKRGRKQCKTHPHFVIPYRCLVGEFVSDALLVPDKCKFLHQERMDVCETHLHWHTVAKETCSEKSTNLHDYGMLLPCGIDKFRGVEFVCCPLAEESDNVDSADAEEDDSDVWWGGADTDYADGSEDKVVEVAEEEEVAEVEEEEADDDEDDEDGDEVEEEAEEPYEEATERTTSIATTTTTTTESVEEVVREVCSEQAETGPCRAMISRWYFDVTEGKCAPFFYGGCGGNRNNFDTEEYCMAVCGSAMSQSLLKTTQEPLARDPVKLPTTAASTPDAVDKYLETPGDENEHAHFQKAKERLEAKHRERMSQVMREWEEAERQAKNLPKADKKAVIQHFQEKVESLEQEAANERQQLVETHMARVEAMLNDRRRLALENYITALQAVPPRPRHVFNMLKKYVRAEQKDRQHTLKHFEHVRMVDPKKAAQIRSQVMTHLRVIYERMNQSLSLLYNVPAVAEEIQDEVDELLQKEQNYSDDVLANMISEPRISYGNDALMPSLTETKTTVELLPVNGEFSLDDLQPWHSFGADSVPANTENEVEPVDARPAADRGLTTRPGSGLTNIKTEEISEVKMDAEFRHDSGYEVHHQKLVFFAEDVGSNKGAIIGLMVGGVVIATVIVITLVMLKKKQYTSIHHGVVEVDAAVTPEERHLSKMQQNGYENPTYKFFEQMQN
Numbers stand for hits; i = inactive; ? = inconclusive; nt = not tested or not shown; [ ] = remark or other dose. Unless noted, calls follow the shape of the dose curve; as a rule, active = well fitted curve in the direction sought with a large enough effect; inconclusive = small, poorly fitted or top-dose-only effect, or another doubt; inactive = no such curve, though single readings can be large; an effect the other way counts as inactive or inconclusive.

SMILES | Luciferase inh | p53ts 32C tox | p53ts 39C kill | Tau fil binding | Imprint erasure | Tau ThS bind | aSyn ThS bind | Abeta ThS displ
Cc1ccc(C2CC(=O)Oc3cc(C)c(Cl)c(C)c32)cc1 (configuration not stated) | nt | nt | nt | nt | i | nt | nt | nt
CN(C)c1ccc(NC(=S)c2ccccn2)cc1 | 0.794µM | 1.58µM | 2.51µM | 5.01µM | i | 7.11µM | 8.88µM | 6.24µM
N=C(N)c1ccc(N=Nc2c(O)ccc3c2[nH]c2ccccc23)cc1 | i[11.4 µM] | i[9.22 µM] | i[9.22 µM] | 1µM | i[10.9 µM] | 0.81µM | 2.62µM | 1.03µM
CC(=O)OCCNc1cc(N2CCN(C)CC2)c2noc3c2c1C(=O)c1ccccc1-3 | i | i | i | 3.16µM | i | 2.98µM | 2.67µM | 1.3µM
CCOC(=O)N1CCc2c(sc3c2C(=O)NC(c2ccc(-c4ccc(Cl)cc4)o2)N3)C1 (configuration not stated) | i | i | i | 0.631µM | i | i | i | i
O=C(c1ccccc1F)N1CCN(Cc2cccc(Cl)c2)CC1 | i | i | i | i | nt | nt | nt | nt
CCOc1ccc(-c2cnc(NCc3cccc(Cl)c3)n2C)cc1 | nt | i | i | nt | i[10.9 µM] | nt | nt | nt
CCCCOc1ccc(C(=O)Nc2ccc(N3CCN(C)CC3)cc2)cc1 | i | i | i | 1µM | i | ? | i | i
Cc1cc(-c2ccc(N=Nc3ccc4c(S(=O)(=O)O)cc(S(=O)(=O)O)c(N)c4c3O)c(C)c2)ccc1N=Nc1ccc2c(S(=O)(=O)O)cc(S(=O)(=O)O)c(N)c2c1O | 31.6µM | 12.6µM | 15.8µM | 3.16µM | i | 0.19µM | 0.774µM | 0.92µM
Nc1ccc(Nc2ccccc2N)cc1 | i | ? | ? | i | i | 2.77µM | 2.32µM | 2.05µM
Cc1ccc2scc(N3CCC(C)CC3)c(=O)c2c1 | nt | ? | ? | nt | i[10.9 µM] | nt | nt | nt
CO[C@H]1COC(=O)[C@@H](CCSC)NC(=O)C/C=C\[C@@H](C)[C@H](OC)COC(=O)[C@@H](OCc2ccccc2)/C=C\[C@@H]1C | i[11.4 µM] | i[9.22 µM] | i[9.22 µM] | nt | nt | nt | nt | nt
COc1cccc2c1C(=N)c1c(O)c3c(c(O)c1C2=O)C[C@](O)(C(C)=O)C[C@@H]3O[C@H]1C[C@H](N)[C@@H](O)[C@H](C)O1 | i[11.4 µM] | ? | ? | 1.26µM | i[10.9 µM] | 1.82µM | 1.95µM | 0.68µM
O=C(Nc1ccccc1)c1cccc(N2C(=O)CCC2=O)c1 | i | i | i | i | i | nt | nt | nt
COc1cc2c(cc1O)C(Cc1ccc(O)cc1)[N+](C)(C)CC2 (configuration not stated) | nt | i | i | nt | i | nt | nt | nt
Nc1c(N=Nc2ccc(-c3ccc(N=Nc4cc(S(=O)(=O)O)c5ccccc5c4N)cc3)cc2)cc(S(=O)(=O)O)c2ccccc12 | nt | nt | nt | nt | i | 0.29µM | 0.423µM | 2.35µM
CN1c2cccc3cccc(c23)N(C)C1(C)C | i | i | i | i | i | i | ? | ?
COc1cc(-c2nc(Cn3nnc(C(=O)Nc4ccccc4)c3C)c(C)o2)cc(OC)c1OC | nt | i | i | nt | i[10.9 µM] | nt | nt | nt
COc1cccc(-c2cc(=O)c3cc(NC(=O)c4cccnc4)ccc3[nH]2)c1 | nt | nt | nt | nt | i | nt | nt | nt
N#CC(C(=O)NCCc1ccccc1)c1nc2ccccc2nc1N1CCCCC1 (configuration not stated) | i | i | i | i | i | ? | ? | ?
CCOc1cc2[nH]c(=O)n(CCCCC(=O)NC3CCCCC3)c(=O)c2cc1OCC | i | i | i | i | i | i | i | i
c1ccc2c(c1)-c1nc3ccccc3cc1[C@H]2N1CCOCC1 | i[11.4 µM] | i[9.22 µM] | i[9.22 µM] | i[11.4 µM] | i[10.9 µM] | nt | nt | nt
COc1ccccc1N1CCN(c2nc(-c3ccccc3)cc(C(F)(F)F)n2)CC1 | i | i | i | i | i | nt | nt | nt
